# In all, about 340,000 compounds went through this assay and about 1,200 (0.35%) were called active. Shown is part of a subset that was picked to be rich in actives. Values without a mark were called inactive. Cut-off read from the data, not from the text of the source: active = inhibition above about 50% (passing the limit was not always enough); inconclusive = no clear call, values can overlap the other calls; inactive = below about 31%.
# Experiment: HIV Vif self-association inhibitors, primary screen, imaging, HEK293T, single point (AID 602346)
# Details: HEK293T cells, Vif self-association by quenched fluorescence, 24 h, at 7.49 µM, stronger effect = higher value
row,SMILES,inhibition
1,Nc1ncnc2c1ncn2[C@@H]1O[C@H](C(=O)NCC(F)(F)F)[C@@H](O)[C@H]1O,96.8% (active)
2,COc1ccc(CNC(=O)[C@H](Cc2c[nH]c3ccccc23)NC(C)=O)cc1OC,-6.67%
3,COc1ccc(NC(=O)c2cn(-c3ccccc3)nc2SC)cc1,-9.63%
4,O=C(c1ccco1)N1CCN(CCOc2ccccc2)CC1,3.05%
5,Cc1cc(Cl)ccc1-c1nc(NCCN(C)C)nc2ccsc12,-1.21%
6,C#Cc1cc(N2CCN(C(=O)c3ccoc3)CC2)n2nc(-c3cccc(Cl)c3)cc2n1,-5.39%
7,COc1ccccc1N1CCN(Cc2ccc(OC)c3ccccc23)CC1,112% (active)
8,Cc1ccc(C(=O)Nc2nc3ccc(Cl)cc3s2)o1,-31.1%
9,COc1ccccc1C(C)NC(=O)Cc1ccsc1 (stereo not given),98.8% (active)
10,CCOC(=O)c1ccc(Nc2cc3ccccc3c(=O)[nH]2)cc1,9.05%
11,O=C1CCCN2N=C(SCC(=O)Nc3ccc(Br)cc3)SC2=N1,59.2% (active)
12,Cc1ccc(Cn2c(C)c(C(=O)NCc3ccccc3C(F)(F)F)sc2=O)cc1,4.56%
13,CC(C)C[C@H]1CNC(=S)N1C[C@H]1CCCN1C[C@H](Cc1ccc(O)cc1)N1C[C@H](Cc2ccc(O)cc2)N(CC2CCCCC2)C1=S,5.91%
14,CCOCC(=O)Nc1cc(OC)c(Cl)cc1OC,-3.02%
15,COc1ccc(NC(=O)ON=C2c3ccccc3-c3ccccc32)cc1,-9.14%
16,COc1ccc(CNC(=O)c2ccc(-c3cccnc3)c3ccoc23)cc1OC,-16.6%
17,COc1cncc(-c2cnc3sc(NCCc4ccccn4)nn23)c1,-4.71%
18,CCc1ccc(OCC(=O)NCC(c2ccc(Cl)cc2)N2CCCCC2)cc1 (stereo not given),58.2% (active)
19,COc1ccc(-c2ccc(CN3C(CC(C)C)C(=O)N(Cc4cn(CC5CCCCC5)nn4)CCS3(=O)=O)cc2)cn1 (stereo not given),-4.05%
20,Cc1cc(C)c2c(-c3ccc(F)cc3)c(C#N)c(=O)n(C)c2n1,54.6% (active)
21,FC(F)(F)c1nnc2c3ccccc3c(Cl)nn12,78.3% (active)
22,COc1ccc(Br)c(Cn2c(C)c(C(=O)NCc3cccs3)sc2=O)c1,1.02%

row,SMILES,inhibition
1,CC(C)OC(=O)c1ccc(NCc2cc(O)ccc2O)cc1Cl,55.2% (active)
2,CN(C)C(=O)c1cccc(-c2cnc3sc(NCc4ccc5c(c4)OCO5)nn23)c1,-12%
3,CC(=O)Nc1cccc(-c2ccnc3c2CC(C)(C(=O)NCc2ccccc2)O3)c1 (stereo not given),-11.2%
4,CC12CCC(=O)C=C1CCC1C2C(O)CC2(C)C1CCC2(O)C(O)CO (stereo not given),24%
5,Nc1c(N(Cc2ccco2)C(=O)c2cccc(F)c2)c(=O)[nH]c(=O)n1Cc1ccccc1,6.01%
6,COc1ccc(/C=C/C(=O)c2c(O)cc(OC)cc2OC)cc1,-16.7%
7,COc1cc(Cn2c3ccc(NC(=O)CC(C)c4ccccc4)cc3c(=O)n2C)ccc1F (stereo not given),-4.26%
8,O=C(O)c1ccc(N/N=C/c2cn(-c3ccccc3)nc2-c2cccs2)cc1,-6.33%
9,CCOCCC(=O)Nc1ccc2c(c1)c(=O)n(C)n2-c1ccc2ccccc2c1,34.9%
10,CC(=O)Nc1cccc(-c2cc(NC(C)=O)c3ncc(-c4ccccc4)n3c2)c1,18.3%
11,Cc1nccn1-c1ccc(NC(=O)[C@H]2O[C@@H](n3cnc4c(N)ncnc43)[C@H](O)[C@@H]2O)cc1,14.6%
12,COc1ccc(-c2ccc(C(=O)NC(C)C)c3occc23)c(C)c1,-26.1%
13,CCOC(=O)c1nc(Nc2ccc(C(=O)OC)cc2)c2ccccc2n1,99.4% (active)
14,CCCc1ccc(OCc2ccc(C(=O)N/N=C/c3cccc([N+](=O)[O-])c3)o2)c(OC)c1,53.7% (active)
15,CC(C)n1cnc2c(NCc3ccccc3)cc(OCC3CCN(C)CC3)cc21,78.2% (active)
16,COc1cc(OC)cc(C(=O)N[C@H](C(=O)Nc2nc3ccccc3[nH]2)C(C)C)c1,116% (active)
17,CC(=O)Nc1ccc(CNc2nc(NCCN(C)C)nc3cc(-c4ccccc4)sc23)cc1,-16%
18,C[C@@H]1CN([C@@H](C)CO)S(=O)(=O)c2ccc(C#Cc3cccc(F)c3)cc2O[C@H]1CN(C)S(=O)(=O)c1cn(C)cn1,-26.5%
19,O=C(NCc1cccc(Cl)c1)C1CCC(=O)N(C2CC2)C1 (stereo not given),-0.951%
20,CCOc1ccc(CCN2C(=S)N([C@@H](CC(C)C)CN3CCC[C@@H]3CN3C(=S)NC[C@@H]3Cc3ccc(O)cc3)C[C@@H]2CC(C)C)cc1,12.9%
21,COc1ccccc1CNC(=O)c1cc(-c2cc(Cl)ccc2C)n[nH]1,20.2%
22,COCC(=O)Nc1c(I)c(C(=O)NCC(O)CO)c(I)c(C(=O)N(C)CC(O)CO)c1I (stereo not given),-1.59%

row,SMILES,inhibition
1,COC(=O)Nc1nc2ccc(Sc3ccccc3)cc2[nH]1,57% (active)
2,Cc1nc2c(OCc3cccc(Cl)c3)cccn2c1N(C)CC1CC1,-11.2%
3,CCC(CO)Oc1cc(NC(=O)c2cccc3ccccc23)c2ncn(C(C)C)c2c1 (stereo not given),1.25%
4,O=C(NCc1cccnc1)c1cc(C2CCCCN2C(=O)CCc2ccccc2)on1 (stereo not given),-0.0335%
5,NC(=S)NN=Cc1ccc(OC(=O)COc2cc(Cl)c(Cl)cc2Cl)cn1,4.39%
6,Cn1c(NC(=O)c2ccccc2)nc2ccccc21,-0.44%
7,Cc1ccc(C)c(N2CCN(S(=O)(=O)c3ccc4c(c3)oc(=O)n4C)CC2)c1,-13.1%
8,COc1ccccc1N1CCN(Cc2cc(OC)c3c(c2)OCO3)CC1,-1.02%
9,CCN1C(=O)c2cccc3c(S(=O)(=O)Nc4ccccc4O)ccc1c23,112% (active)
10,Cc1cc(=O)[nH]c(SCC(=O)Nc2ccc(Br)cc2)n1,-3.77%
11,CC1(C(=O)NCC2CCOCC2)Cc2c(-c3cccc(C(N)=O)c3)ccnc2O1 (stereo not given),-1.25%
12,CCOC(=O)C(=Cc1ccccc1)C(=O)c1ccccc1,-5.2%
13,COc1ccc(-c2nc3cnccn3c2NC(C)(C)CC(C)(C)C)cc1O,-5.81%
14,CN(C)C(=S)Nc1ccc(Br)cc1Cl,1.91%
15,NS(=O)(=O)c1ccc(-c2ccc(/C=C3\SC(=O)NC3=O)o2)cc1,55.8% (active)
16,O=C1[C@H]2[C@@H](c3ccc(C(F)(F)F)cc3)N[C@]3(CCCN(Cc4ccc(Cl)cc4)C3=O)[C@H]2C(=O)N1Cc1ccccc1,2.09%
17,O=C(CN1C(=O)c2cccc3cccc1c23)Nc1ccccc1,2.82%
18,CC(=O)Nc1cc(-c2ccccc2F)cn2c(-c3cccc(C(F)(F)F)c3)cnc12,-25.4%
19,CCOc1ccc(CCN2C(=S)N([C@@H](CC(C)C)CN3CCC[C@@H]3CN3C(=S)NC[C@@H]3Cc3ccc(O)cc3)C[C@@H]2Cc2ccc(O)cc2)cc1,1.22%
20,O=C(NC(c1ccc(Cl)cc1)c1cnccn1)C1CCN(Cc2ccc(Cl)cc2)CC1 (stereo not given),26.5%
21,CC(OC(=O)c1ccc(Cl)cc1O)C(=O)NCCC1=CCCCC1 (stereo not given),11.7%
22,CC(=O)Nc1cc(-c2ccccc2N(C)C)cn2c(-c3ccc(F)c(Cl)c3)cnc12,-4.22%

row,SMILES,inhibition
1,O=C(NCc1cccc(Cl)c1)C1=CC=CN2CCS(=O)(=O)N=C12,52.6% (active)
2,C[C@H]([C@@H](O)[C@@H](O)[C@@H](C)C(C)(C)C)[C@H]1CC[C@H]2C3CC[C@H]4C[C@H](OS(=O)(=O)O)[C@@H](OS(=O)(=O)O)C[C@]4(C)[C@H]3CC[C@]12C (stereo not given in full),9.95%
3,COc1ccc(-c2nn(-c3ccccc3)cc2/C=C\C(=O)N2CCOCC2)cc1[N+](=O)[O-],1.35%
4,NC(c1csc(NC(=O)Nc2cccc(C(F)(F)F)c2)n1)C1CCCCC1 (stereo not given),-1.56%
5,O=C(c1ccc(CS(=O)Cc2ccccc2Cl)o1)N1CCN(c2ccccc2)CC1 (stereo not given),2.07%
6,COc1ccc(CN(C)C(=O)Cc2ccsc2)c(OC)c1OC,-9.61%
7,COc1cc(NC(=O)c2ccccc2)c(OC)cc1NC(=O)Cc1ccccc1,-4.83%
8,COc1ccc(C(C#N)=C2C=CC(=NO)c3ccccc32)cc1,24.3%
9,CC(C)=CCc1ccc(O)c(=O)cc1C(C)C,114% (active)
10,COc1ccc(CC(N)c2csc(NC(=O)NC(c3ccccc3)c3ccccc3)n2)cc1 (stereo not given),2.09%
11,Cc1ccc(O)c(CNc2nc3ccccc3[nH]2)c1,-2.01%
12,COc1cc(OC)cc(C(=O)N[C@H](C(=O)NNC(=O)c2ccc(Br)cc2)C(C)C)c1,1.45%
13,Cc1nc2c(OCc3ccc(Cl)cc3Cl)cccn2c1N(C)CC1CC1,-14%
14,O=C(NCCOc1ccccc1)N1[C@H]2CC[C@@H]1C=C(c1ccc(F)cc1OCc1ccccc1)C2,-2.23%
15,COc1ccc(OC)c(C(=O)NC2CCCc3c2cnn3-c2cc(C)cc(C)c2)c1 (stereo not given),-9.82%
16,COc1ccc(C(CNC(=O)COc2ccc([N+](=O)[O-])cc2)N2CCCCC2)cc1 (stereo not given),3.74%
17,CC(C)(C)CC(=O)Nc1nc(C(N)Cc2ccc(C(F)(F)F)cc2)cs1 (stereo not given),-2.15%
18,CCc1nn(-c2cc(Oc3cccc4ccccc34)nc(-c3ccccc3)n2)c(N)c1C#N,53.3% (active)
19,CN(Cc1ccc(C(F)(F)F)cc1)C(=O)[C@H]1O[C@@H](n2cnc3c(N)ncnc32)[C@H](O)[C@@H]1O,-5.61%

# From PubChem BioAssay AID602346 (Broad Institute, 2012)
